Experimental data taken from PubChem BioAssay.
The source made the active and inactive calls.

Tests used:
[1] = tested on: Plasmodium falciparum Sir2 (PF13_0152, Sir2A); experiment: Plasmodium falciparum Sir2A binding compounds – biochemical, small-molecule microarray, 635 nm fluorescence, primary screen (AID 1098); conditions: fluorescence 635 nm, higher = more signal;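 further: score merges spot fluorescence intensity with its signal-to-noise ratio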
[2] = probe aDKK1 binding to arrayed compounds – biochemical, biotinylated probe, 635/667 nm fluorescence, primary screen (AID 1099); conditions: small-molecule microarray, higher = more signal;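 further: score merges 667nm spot fluorescence with signal to noise across triplicate slides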
[3] = probe aCHRDL2 binding to arrayed compounds – biochemical, biotinylated probe, 635/667 nm fluorescence, primary screen (AID 1100); conditions: small-molecule microarray, higher = more signal
[4] = change in splice reporter luminescence, either direction, cell-based, HEK293, spliceosome inhibition project, primary screen (AID 1101); conditions: HEK293 splicing luciferase reporter, 24 h, higher = more signal, called active from +8 up or from −8 down;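 further: HEK293 cells carrying a splicing-competent luciferase reporter gene; test concentration not given here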
[5] = biological target: Fibroblast growth factor 10 (Homo sapiens) (UniProt O15520); experiment: compounds binding fibroblast growth factor 10 – biochemical, small-molecule microarray, 635 nm fluorescence, primary screen (AID 1102); conditions: FGF10 binding, fluorescence 635 nm, higher = more signal
Chain of Fibroblast growth factor 10 (Homo sapiens) (O15520 whole entry, looked up): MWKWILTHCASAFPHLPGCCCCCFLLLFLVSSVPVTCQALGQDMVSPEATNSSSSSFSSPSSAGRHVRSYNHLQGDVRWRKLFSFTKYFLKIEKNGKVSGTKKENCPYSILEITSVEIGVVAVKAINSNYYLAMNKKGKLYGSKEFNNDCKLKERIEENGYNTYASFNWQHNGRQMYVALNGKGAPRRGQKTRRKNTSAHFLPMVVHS

[6] = tested on: glycogen synthase kinase-3 (GSK3A per assay name; protocol says GSK3B); experiment: compounds binding glycogen synthase kinase-3 – biochemical, small-molecule microarray, 635 nm fluorescence, GSK3A, primary screen (AID 1103); conditions: fluorescence 635 nm, higher = more signal; further: the record names both GSK3A and GSK3B
[7] = biological target: Epidermal growth factor receptor (Homo sapiens) (UniProt P00533); experiment: compounds binding epidermal growth factor receptor – biochemical, small-molecule microarray, 635 nm fluorescence, primary screen (AID 1104); conditions: EGFR binding, higher = more signal;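 further: score merges 667 nm emission intensity with spot signal to noise over triplicate slides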
Chain of Epidermal growth factor receptor (Homo sapiens) (P00533 whole entry, looked up): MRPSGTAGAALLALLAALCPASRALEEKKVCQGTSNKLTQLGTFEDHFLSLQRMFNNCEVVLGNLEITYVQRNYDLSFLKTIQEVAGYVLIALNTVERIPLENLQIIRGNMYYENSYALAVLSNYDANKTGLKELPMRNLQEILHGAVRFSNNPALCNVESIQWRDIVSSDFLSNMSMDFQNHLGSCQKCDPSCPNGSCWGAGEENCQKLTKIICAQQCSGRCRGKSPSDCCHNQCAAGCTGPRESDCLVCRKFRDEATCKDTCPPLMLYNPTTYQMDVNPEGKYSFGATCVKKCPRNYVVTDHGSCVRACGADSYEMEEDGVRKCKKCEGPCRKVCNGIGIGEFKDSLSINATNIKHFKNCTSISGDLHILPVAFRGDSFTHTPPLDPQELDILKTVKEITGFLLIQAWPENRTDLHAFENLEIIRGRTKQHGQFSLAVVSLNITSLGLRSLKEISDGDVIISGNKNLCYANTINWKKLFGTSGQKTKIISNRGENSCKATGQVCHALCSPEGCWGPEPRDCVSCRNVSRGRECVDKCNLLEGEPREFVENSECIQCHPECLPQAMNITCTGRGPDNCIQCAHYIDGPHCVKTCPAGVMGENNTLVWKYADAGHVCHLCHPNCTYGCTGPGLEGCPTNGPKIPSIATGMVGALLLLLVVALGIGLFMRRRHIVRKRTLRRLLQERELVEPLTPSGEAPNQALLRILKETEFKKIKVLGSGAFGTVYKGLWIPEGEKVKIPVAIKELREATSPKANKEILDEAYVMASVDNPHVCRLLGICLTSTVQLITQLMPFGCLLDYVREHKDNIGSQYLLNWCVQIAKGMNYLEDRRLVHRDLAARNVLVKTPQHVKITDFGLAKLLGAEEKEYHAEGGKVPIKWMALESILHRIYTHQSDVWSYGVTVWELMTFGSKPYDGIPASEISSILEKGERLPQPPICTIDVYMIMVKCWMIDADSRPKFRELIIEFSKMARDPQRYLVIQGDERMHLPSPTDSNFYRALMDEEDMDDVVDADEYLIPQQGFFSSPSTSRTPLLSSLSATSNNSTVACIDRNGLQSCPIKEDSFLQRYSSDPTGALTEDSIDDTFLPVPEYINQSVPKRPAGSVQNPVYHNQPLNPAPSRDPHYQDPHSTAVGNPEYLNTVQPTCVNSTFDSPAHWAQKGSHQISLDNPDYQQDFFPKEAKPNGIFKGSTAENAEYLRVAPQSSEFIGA

[8] = biological target: Follistatin-related protein 3 (Homo sapiens) (UniProt O95633); experiment: compounds binding follistatin-related protein 3 – biochemical, small-molecule microarray, 635 nm fluorescence, primary screen (AID 1105); conditions: FSTL3 binding, higher = more signal;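 further: score merges emission near 667 nm and signal to noise per printed spot across three slides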
Chain of Follistatin-related protein 3 (Homo sapiens) (O95633 whole entry, looked up): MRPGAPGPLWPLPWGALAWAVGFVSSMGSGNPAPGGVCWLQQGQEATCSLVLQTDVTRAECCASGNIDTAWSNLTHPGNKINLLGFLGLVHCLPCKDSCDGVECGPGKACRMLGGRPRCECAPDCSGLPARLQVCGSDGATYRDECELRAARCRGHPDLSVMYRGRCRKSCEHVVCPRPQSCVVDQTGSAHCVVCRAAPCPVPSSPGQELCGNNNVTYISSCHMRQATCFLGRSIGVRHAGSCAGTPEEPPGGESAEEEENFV

[9] = biological target: Dickkopf-related protein 1 (Homo sapiens) (UniProt O94907); experiment: small molecules binding DKK1 protein – biochemical, small-molecule microarray, 635 nm fluorescence scan, primary screen (AID 1106); conditions: higher = more signal;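 further: score merges emission near 667 nm with signal to noise over three replicate slides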
Chain of Dickkopf-related protein 1 (Homo sapiens) (O94907 whole entry, looked up): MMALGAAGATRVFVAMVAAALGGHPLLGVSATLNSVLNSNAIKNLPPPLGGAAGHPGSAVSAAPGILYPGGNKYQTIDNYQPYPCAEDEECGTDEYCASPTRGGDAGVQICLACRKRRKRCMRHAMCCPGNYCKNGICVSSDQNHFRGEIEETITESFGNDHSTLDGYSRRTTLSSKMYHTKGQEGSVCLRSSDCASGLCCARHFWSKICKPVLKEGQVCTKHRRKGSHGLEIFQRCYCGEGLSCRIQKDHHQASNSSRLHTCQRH

[10] = tested on: Inhibin beta A chain (activin A); experiment: small molecules binding activin A – biochemical, small-molecule microarray, 635 nm fluorescence scan, primary screen (AID 1107); conditions: INHBA, higher = more signal;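 further: mouse activin A protein probed at 4.33 µg/mL on printed slides; score merges bound-protein fluorescence near 667 nm with spot signal-to-noise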
[11] = tested on: Human papillomavirus type 1a protein E7 (residues 44-93); experiment: small molecules binding HPV E7 44-93 – biochemical, small-molecule microarray, residues 44-93, 635 nm fluorescence, primary screen (AID 1108); conditions: fluorescence 635 nm, higher = more signal;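 further: E7 fragment applied at 1 µg/mL in TBST for 1 h at 4 C; score combines spot fluorescence with its signal to noise ratio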
[12] = hepatitis C replication reporter changes, two-sided – Huh7 cells, luciferase reporter, HCV replication inhibitor project, primary screen (AID 1109); conditions: Huh7 HCV replicon luciferase reporter, 48 h; higher = more signal;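 further: huh7 hepatoma cells harbouring a luciferase neomycin HCV replicon reporter; luciferase luminescence as measure of HCV replicon replication; test concentration not given here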
[13] = biological target: Left-right determination factor 2 (Homo sapiens) (UniProt O00292); experiment: small molecules binding LEFTY2 protein – biochemical, small-molecule microarray, 635 nm fluorescence scan, primary screen (AID 1110); conditions: higher = more signal
Chain of Left-right determination factor 2 (Homo sapiens) (O00292 whole entry, looked up): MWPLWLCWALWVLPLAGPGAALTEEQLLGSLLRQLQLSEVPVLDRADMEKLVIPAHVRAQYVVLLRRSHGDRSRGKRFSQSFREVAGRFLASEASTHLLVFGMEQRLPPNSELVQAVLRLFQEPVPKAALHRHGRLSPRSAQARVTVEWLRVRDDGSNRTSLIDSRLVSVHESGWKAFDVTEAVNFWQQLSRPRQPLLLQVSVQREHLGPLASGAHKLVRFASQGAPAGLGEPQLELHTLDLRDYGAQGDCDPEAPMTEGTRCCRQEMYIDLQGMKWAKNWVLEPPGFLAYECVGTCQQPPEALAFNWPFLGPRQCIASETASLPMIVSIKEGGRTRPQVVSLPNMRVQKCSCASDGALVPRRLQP

[14] = biological target: Calmodulin-1 (Homo sapiens) (UniProt P0DP23); experiment: small molecules binding calmodulin-1 with EGTA – biochemical, small-molecule microarray, Cy5-labelled CALM1, profiling panel (AID 1111); conditions: Cy5-CALM1 binding fluorescence, higher = more signal;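 further: labelled calmodulin applied in Tris saline Tween buffer holding calcium plus EGTA and DTT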
[15] = biological target: Calmodulin-1 (Homo sapiens) (UniProt P0DP23); experiment: small molecules binding Ca-loaded calmodulin-1 – biochemical, small-molecule microarray, Cy5-labelled CALM1, plus calcium, artefact control for SMM control-protein annotation, profiling panel (AID 1112); conditions: Cy5-CALM1 binding fluorescence, higher = more signal;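 further: score merges spot fluorescence with signal to noise from triplicate slides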
[16] = probe aWnt5a binding to arrayed compounds – biochemical, biotinylated probe, 635/667 nm fluorescence, primary screen (AID 1113); conditions: small-molecule microarray, higher = more signal;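 further: score merges 667 nm fluorescence intensity with signal-to-noise per printed feature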
[17] = probe aShh binding to arrayed compounds – biochemical, biotinylated probe, 635/667 nm fluorescence, primary screen (AID 1114); conditions: small-molecule microarray, higher = more signal;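 further: probe is biotin-labelled aShh protein from a stem cell growth factor screen; measures binding of labelled protein to compounds printed on the slide; score merges feature fluorescence at 667 nm with signal-to-noise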
[18] = probe aNog binding to arrayed compounds – biochemical, biotinylated probe, 635/667 nm fluorescence, primary screen (AID 1115); conditions: small-molecule microarray, higher = more signal;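 further: probe is biotinylated aNog protein used at 0.15 µg/mL for 1 h at 4 C; z-score combines 667 nm fluorescence of each spot with its signal to noise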
[19] = biological target: Torsin-1A-interacting protein 1 (Homo sapiens) (UniProt Q5JTV8); experiment: compound microarray binding of lysate hLAP1 – cell lysate, small-molecule microarray, COS7 lysate, 635/667 nm fluorescence, primary screen (AID 1116); conditions: 635 nm fluorescence, higher = more signal
Chain of Torsin-1A-interacting protein 1 (Homo sapiens) (Q5JTV8 whole entry, looked up): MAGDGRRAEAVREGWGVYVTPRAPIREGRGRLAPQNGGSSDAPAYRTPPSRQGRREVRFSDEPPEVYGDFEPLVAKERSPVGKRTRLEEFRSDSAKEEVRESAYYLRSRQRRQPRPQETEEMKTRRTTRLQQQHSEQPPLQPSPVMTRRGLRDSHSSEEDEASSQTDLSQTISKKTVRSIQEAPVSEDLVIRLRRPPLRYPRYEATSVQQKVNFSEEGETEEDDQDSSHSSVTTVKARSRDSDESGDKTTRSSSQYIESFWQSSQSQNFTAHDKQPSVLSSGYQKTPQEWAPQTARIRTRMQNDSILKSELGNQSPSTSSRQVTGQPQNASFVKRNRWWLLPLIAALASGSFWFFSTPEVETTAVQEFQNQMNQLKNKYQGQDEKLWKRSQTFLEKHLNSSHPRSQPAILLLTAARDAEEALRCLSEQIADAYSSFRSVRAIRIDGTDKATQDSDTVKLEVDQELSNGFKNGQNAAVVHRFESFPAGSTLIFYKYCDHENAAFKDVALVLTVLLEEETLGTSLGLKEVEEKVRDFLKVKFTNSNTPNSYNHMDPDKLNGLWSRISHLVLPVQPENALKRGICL

[20] = biological target: Alpha-bungarotoxin (Bungarus multicinctus) (UniProt P60615); experiment: compounds binding labelled alpha-BTX control protein – biochemical, small-molecule microarray, Alexa647 label, 635/667 nm fluorescence, artefact control for SMM control protein annotation, profiling panel (AID 1117); conditions: alpha-BTX-A647 binding fluorescence, higher = more signal
Chain of Alpha-bungarotoxin (Bungarus multicinctus) (P60615 whole entry, looked up): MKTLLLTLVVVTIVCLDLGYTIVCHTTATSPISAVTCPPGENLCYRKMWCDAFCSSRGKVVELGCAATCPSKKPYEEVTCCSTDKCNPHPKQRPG

Compound	composite z-score [1]	composite z-score [2]	composite z-score [3]	z-score [4]	composite z-score [5]	composite z-score [6]	composite z-score [7]	composite z-score [8]	composite z-score [9]	composite z-score [10]	composite z-score [11]	z-score [12]	composite z-score [13]	composite z-score [14]	composite z-score [15]	composite z-score [16]	composite z-score [17]	composite z-score [18]	composite z-score [19]	composite z-score [20]
CCCNC(=O)[C@@]1(C)c2ccccc2C(=O)N(C(C)C)[C@H]1c1ccc(CO)cc1	1.2	0.695	1.09	0.208 (inactive)	-0.668	-0.743	-1.14	-0.737	-0.612	-0.105	-0.0794	-1.99	-1.28	-0.58	-0.145	-0.212	-0.262	-0.0172	-0.109	-0.731
C=CC[C@]1(C(=O)O)N=C(c2ccc(OCCCO)cc2)O[C@H]1c1ccccc1CN=[N+]=[N-]	1.74	0.177	0.559	-0.611 (inactive)	-0.222	-0.341	-0.0348	0.0521	-0.128	1.35	-0.907	-0.439	-0.46	0.371	0.939	-0.0977	-0.0209	-0.0554	0.371	-0.445
CC(C)C[C@@H]1NC(=O)[C@@H]2C[C@H](C(=O)NCCCCN(C)C)[C@H](c3ccc(O)cc3)N2C1=O	0.791	0.147	0.874	0.619 (inactive)	-1.42	-0.439	-1.29	-0.401	-0.283	-0.134	-0.256	-0.556	-1.58	-0.685	0.33	-0.0977	-0.0553	-0.0791	0.864	-0.318
C=CC[C@@]1(C(=O)NCCN2CCOCC2)N=C(c2ccc(OCCCO)cc2)O[C@@H]1c1ccccc1CN=[N+]=[N-]	1.02	1.06	1.3	-1.05 (inactive)	0.205	0.62	-0.357	0.221	0.137	1.46	0.947	-1.74	-0.325	1.42	0.555	-0.154	0.0822	0.104	1.77	0.604
COC(=O)[C@@]1(Cc2ccc(OC)cc2)[C@H]2c3cc(C(=O)N(C)C)n(CCSCCO)c3C[C@H]2CN1C(=O)c1ccccc1	0.403	1.14	1.16	-2.69 (inactive)	0.448	0.528	-0.263	0.413	-0.796	0.737	1.39	-1.41	-0.675	2.02	0.954	0.149	0.234	-0.553	0.904	0.569
COC(=O)[C@@]1(Cc2ccccc2)[C@H]2c3cc(C(=O)N(C)C)n(Cc4cc(F)c(F)c(F)c4)c3C[C@H]2CN1C(=O)c1ccccc1	1.47	0.375	1.22	-3.26 (inactive)	0.86	-0.629	0.0296	0.521	-0.818	0.748	1.28	-1.87	-0.762	1.39	0.449	0.216	0.415	1.79	0.845	0.517
CN(C)CCCC[C@@H]1NC(=O)[C@@H]2C[C@H](C(=O)NCc3ccc(F)cc3)[C@H](c3cccc(OCCO)c3)N2C1=O	1.17	0.0666	0.0708	-0.815 (inactive)	1.36	0.833	0.267	1.17	0.314	-0.218	1.17	0.679	0.748	0.337	0.136	-0.1	0.207	-0.399	1.07	0.356
C=CCN1Cc2ccccc2C[C@@]2(COC(c3ccc(OCCCO)cc3)=N2)C1=O	1.03	1.02	1.15	-1.13 (inactive)	0.489	0.597	0.437	0.68	0.644	1.59	1.42	-0.908	0.588	0.175	-0.583	0.0633	0.13	0.373	1.33	0.34
O=C1C2C=CC(C(O)c3ccccn3)N(Nc3ccccc3F)C2C(=O)N1c1ccccc1 (stereo not given)	0.205	0.19	0.461	-0.0196 (inactive)	0.0698	-0.0392	0.0563	-0.0532	0.124	0.926	0.642	0.426	0.0355	-0.116	-0.332	-0.0685	0.0278	-0.216	0.0065	0.231
CO[C@H]1O[C@H](CO)[C@@H](OC(=O)Nc2ccc3c(c2)OCO3)[C@H](OC(=O)Nc2ccc3c(c2)OCO3)[C@H]1OC(=O)Nc1ccc2c(c1)OCO2	1.49	-0.0124	0.392	-0.295 (inactive)	1.24	1.33	0.258	0.878	0.101	1.14	1.45	-0.36	0.265	1.52	-0.623	0.0037	0.503	0.961	1.21	0.477
COc1ccc(C#Cc2ccc3c(c2)[C@]2(C(=O)N3)[C@H](C(=O)N3CCN(c4ncccn4)CC3)[C@H]3C(=O)O[C@H](c4ccccc4)[C@H](c4ccccc4)N3[C@@H]2c2ccc(O)cc2)cc1	0.707	-0.015	0.612	-0.73 (inactive)	0.557	0.967	0.366	0.743	0.353	0.536	1.4	-1.73	0.169	1.23	0.0193	0.115	0.315	-0.406	0.399	0.531
